Screening results: PubChem, The Scripps Research Institute Molecular Screening Center
Most compounds without a hit are left out; they make up all but 5.7% or so of the library.
DAX1 inh-1: DAX1 (NR0B1) inhibitors on StAR promoter, primary screen, cell-based, luminescence, SF-1 (NR5A1), full-length DAX-1. HEK293T StAR-luciferase reporter, SF-1/DAX-1 repression relief. inhibition, % at 6.8 µM. 370,000 tested, 1.1% active;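 active means inhibition above the mean over all tested compounds plus 3 SD, cut at about 3.6% in these data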;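 further: higher inhibition means more luminescence from relief of DAX-1 repression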
hgDAF-12 ag: H. glycines DAF-12 receptor agonists, primary screen, cell-based, luminescence, HEK293, GAL4 fusion, UAS-luciferase; HEK293 GAL4-hgDAF12 UAS-luciferase reporter, agonist luminescence; normalized to butyrate control; 370,000 tested, 1.8% active; activation, % at 6.8 µM; Nuclear hormone receptor DAF-12 (Heterodera glycines), GAL4 fusion;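 active means activation above a cutoff set at the mean of all screened compounds plus 3 SD, cut at about 10% in these data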
DAX1 inh-2: DAX1 (NR0B1) inhibitors, primary screen, cell-based, HEK293, Gal4-DAX1, luciferase luminescence | HEK293 Gal4-DAX1 luciferase reporter | inhibition, % at 6.75 µM | 340,000 tested, 0.99% active | AID 504766, 2011;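 active means inhibition above the mean over all tested compounds plus 3 SD, cut at about 4.2% in these data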;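 further: inhibition shows as a rise in luminescence from relieved DAX1 repression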
Target sequence (P51843 207-470 limits assumed): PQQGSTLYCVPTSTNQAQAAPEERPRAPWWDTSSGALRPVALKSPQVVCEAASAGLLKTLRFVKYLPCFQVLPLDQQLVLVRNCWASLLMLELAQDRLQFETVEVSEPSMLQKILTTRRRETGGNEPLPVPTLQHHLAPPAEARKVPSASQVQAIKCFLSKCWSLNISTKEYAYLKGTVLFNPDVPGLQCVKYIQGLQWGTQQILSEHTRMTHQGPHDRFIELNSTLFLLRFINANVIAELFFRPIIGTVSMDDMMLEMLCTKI
ssDAF-12 act: S. stercoralis DAF-12 nuclear receptor activators, primary screen, cell-based, luminescence, HEK293, GRIP1 co-expression, lit1-tk-luc; HEK293 ssDAF-12/GRIP1 lit1-tk-luc reporter; % of 3 µM dafachronic acid response; activation, % at 6.8 µM; 370,000 tested, 1% active; AID 652126, 2013;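 active means activation above the mean over all tested compounds plus 3 SD, cut at about 0.9% in these data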
hcDAF12 agonist: H. contortus DAF-12 nuclear receptor activators, primary screen, cell-based, luminescence, HEK293, lit1-tk-luc reporter; HEK293 hcDAF-12 lit1-tk-luc reporter; 0% DMSO, 100% Δ7-dafachronic acid; activation, % at 6.8 µM; 370,000 tested, 1.4% active;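 active means activation above the mean of all tested compounds plus 3 SD, cut at about 5.5% in these data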
AHR act: AHR activators, primary screen, cell-based, luminescence, luciferase reporter, human; Aryl hydrocarbon receptor (Homo sapiens), P35869; AHR-responsive luciferase reporter cells; activation, % at 5 µM; 320,000 tested, 2.5% active; AID 2796, 2010; in the data active means activation above about 47%
Numbers stand for hits; - = inactive; . = no result shown.

SMILES	DAX1 inh-1	hgDAF-12 ag	DAX1 inh-2	ssDAF-12 act	hcDAF12 agonist	AHR act
CC/C(=N/Nc1ccccc1)c1cnnc(-c2ccccc2)n1	-	-	-	-	-	-
Cc1cc(C(=O)OCC(=O)NCc2ccccc2)c(C)o1	-	-	-	-	-	-
O=S1(=O)CC(N2CCCCC2)CN1Cc1cn(Cc2ccc(F)cc2)nn1 (configuration not stated)	-	-	.	-	-	.
CCCSc1ccc2nc(NC(=O)OC)[nH]c2c1	-	-	-	-	-	53.7
COc1ccccc1CNC(=O)C(C)n1nc(C)c2c(C)n(-c3ccccc3)nc2c1=O (configuration not stated)	-	-	-	-	-	-
CC(=O)Nc1ccc(N2N=C(C)C(N=Nc3ccccc3)C2=O)cc1 (configuration not stated)	-	-	-	-	-	49.5
CCn1c(C)cc(/C=C2\NC(=O)N(Cc3ccccc3)C2=O)c1C	-	-	-	-	-	70.3
Cc1noc(N)c1C(=O)Nc1ccc(F)c(Cl)c1	-	-	-	-	-	-
C[C@H](CO)N1C[C@H](C)[C@@H](CN(C)C(=O)NC2CCCCC2)OCc2cnnn2CCCC1=O	-	-	-	-	-	.
Cn1/c(=N/NC(=O)c2ccccc2Br)sc2ccccc21	-	-	-	-	-	47.5
c1ccc2c(c1)nc(N1CCOCC1)c1c3ccccc3[nH]c21	-	-	-	-	-	95.4
COc1ccccc1-c1nc(COc2ccc(Cl)cc2Cl)no1	-	-	4.6	-	-	-
CCOC(=O)c1ccc(-n2ccnc2)c(NC(=O)c2ccc(Cl)cc2)c1	-	-	-	-	-	53.4
COc1ccccc1NS(=O)(=O)c1ccc(C(=O)Nc2ncccc2O)cc1	.	.	-	.	.	-
Cc1ccc2cc(C#N)c(SCC(=O)NCC3CCCO3)nc2c1 (configuration not stated)	-	-	-	-	-	-
c1ccc(-c2cc3nc(NCC4CC4)nc(NCC4CCCCC4)c3s2)cc1	-	-	.	-	-	.
Cc1cc(C)n2ncc(C(=O)NCc3cccnc3)c2n1	-	-	-	-	-	68
Cc1c(/C=N/NC(=O)c2ccc(Br)o2)cnn1C	-	-	.	-	6.2	-
CC1CCc2nn(CC(=O)NCCN3CCCCC3C)cc2C1 (configuration not stated)	-	-	5.8	-	-	-
CC(C)c1ccc(CC(NC(=O)c2ccccc2)C(=O)NCC(=O)O)cc1 (configuration not stated)	-	-	-	-	-	-
CSc1nc(N)nc2c1ncn2CC(=O)NCc1ccccc1	-	-	-	0.9	-	-
Cc1cc(C)cc(NC(=O)N2CCCN(c3c(Cl)cncc3Cl)CC2)c1	-	-	-	1.8	-	-
O=C(N/N=C/c1ccncc1)c1cccs1	.	.	-	.	.	-
O=C(N/N=C/c1c[nH]c2ccccc12)c1ccccc1Cl	-	-	-	-	-	.
O=C(/C=C\c1cn(-c2ccccc2)nc1-c1ccccc1)Nc1nccs1	-	-	-	-	-	73.0
SMILES	DAX1 inh-1	hgDAF-12 ag	DAX1 inh-2	ssDAF-12 act	hcDAF12 agonist	AHR act
COc1cccc(N2C(=O)C3CCCN3C2c2ccc(Cl)cc2)c1 (configuration not stated)	-	-	-	-	-	-
COc1ccc(C(=O)Nc2nc3ccccc3[nH]2)cc1	-	-	-	-	-	50
CNC(=S)N/N=C/c1c(Cl)cccc1Cl	-	-	-	-	-	-
Cn1cncc1C#Cc1ccc(N2C(c3ccsc3)=Cc3ccc(F)cc3C2c2c[nH]c3ccccc23)cc1 (configuration not stated)	-	-	.	-	-	.
COc1ccc(/C=C/C(=O)OCC(=O)Nc2ncc(Cl)cc2Cl)cc1	-	-	-	1.1	-	-
Cc1cccc(/C=N/Nc2ccc3ccccc3n2)c1	-	-	-	-	-	-
CC(=O)c1c(C)[nH]c(C(=O)NC2=NCCS2)c1C	-	-	-	-	-	75
O=C(NC1CCCCC1NC(=O)c1cccs1)c1cccs1 (configuration not stated)	-	-	-	-	-	-
COc1cccc(NC(=O)C(=O)NCc2ccncc2)c1	-	-	-	-	-	53
COc1cccc(NC(=O)c2cccc(C(=O)Nc3cccc(OC)c3)n2)c1	-	-	-	-	-	-
Cc1ccc2c(c1)NC(=O)C(CC(=O)NCCN(CC(C)C)CC(C)C)O2 (configuration not stated)	-	-	5.7	-	-	-
COc1ccc(NC(=O)NC2CCCCCCC2)cc1OC	4.4	-	-	-	-	-
c1cc2c(cc1-c1[nH]ncc1CN1C[C@H]3CC[C@H]1C3)OCO2	-	-	-	-	-	-
COCC(C)NC(=O)c1cc2c(ccc3ccccc32)oc1=O (configuration not stated)	-	-	-	-	-	-
CC(=O)C1=C(C)NC(SCC(=O)c2cc(Cl)ccc2Cl)=C(C#N)C1c1ccco1 (configuration not stated)	-	-	-	-	-	83
COc1ccnc(CSC(N)=Nc2cccc(C(F)(F)F)c2)c1	-	-	-	-	-	55.4
CC(=Nc1ccccc1)C1=C(O)CCCC1=O	-	-	5.2	-	-	-
Cc1ccc(NCCCn2cnc(C(=O)Nc3ccc(C)c(C)c3)n2)cc1C	-	-	-	-	-	.
CC(NC(=O)c1ccc2ccccc2n1)c1ccccc1 (configuration not stated)	-	-	5.4	-	-	-
O=C(COc1ccccc1)Nc1cccc(-c2nc3ccccc3[nH]2)c1	-	-	-	-	-	79.2
CCS(=O)(=O)NC(=O)C1(C)CCN1C(=O)Cc1ccc(Cl)cc1Cl (configuration not stated)	-	-	.	-	-	.
COc1ccc(NC(=O)C2C3C=CC(C3)C2C(=O)NCc2ccco2)c(OC)c1 (configuration not stated)	-	-	5.9	-	-	-
O=[N+]([O-])c1cc(-c2cnc3ccccc3n2)ccc1Cl	-	-	-	-	-	-
N/C(=N\OC(=O)c1ccccc1Br)c1ccc([N+](=O)[O-])cc1	-	-	-	-	6.1	-
COCC(=O)n1nc(-c2ccccc2)nc1NCc1cccs1	-	-	5.2	-	-	.
